Assays:
[1] = target: T1, Inhibitor of nuclear factor kappa-B kinase subunit epsilon (Homo sapiens) (UniProt Q14164); settings: at 1 µM;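 note: reported values are averaged percent inhibition figures against human IKKε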
T1 sequence (whole entry): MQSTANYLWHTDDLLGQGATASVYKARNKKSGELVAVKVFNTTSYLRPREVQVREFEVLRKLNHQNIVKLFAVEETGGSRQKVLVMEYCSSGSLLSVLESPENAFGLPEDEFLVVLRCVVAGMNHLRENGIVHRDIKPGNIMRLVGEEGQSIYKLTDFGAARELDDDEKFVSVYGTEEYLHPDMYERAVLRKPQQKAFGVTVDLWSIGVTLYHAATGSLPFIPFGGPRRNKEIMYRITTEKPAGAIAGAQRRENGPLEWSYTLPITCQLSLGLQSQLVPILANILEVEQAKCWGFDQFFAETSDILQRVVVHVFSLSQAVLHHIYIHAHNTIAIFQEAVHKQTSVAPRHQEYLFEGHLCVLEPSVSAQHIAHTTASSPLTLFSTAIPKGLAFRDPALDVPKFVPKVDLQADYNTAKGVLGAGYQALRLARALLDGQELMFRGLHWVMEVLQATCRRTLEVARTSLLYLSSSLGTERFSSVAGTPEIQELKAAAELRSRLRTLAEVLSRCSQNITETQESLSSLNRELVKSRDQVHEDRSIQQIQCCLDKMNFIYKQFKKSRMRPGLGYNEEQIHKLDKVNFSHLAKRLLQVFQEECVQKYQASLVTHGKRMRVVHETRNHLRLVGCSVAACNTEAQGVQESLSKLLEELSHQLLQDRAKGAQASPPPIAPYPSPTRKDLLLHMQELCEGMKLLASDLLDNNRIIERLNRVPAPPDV

[2] = target: T2, Serine/threonine-protein kinase Nek1 (Homo sapiens) (UniProt Q96PY6); settings: at 0.1 µM
T2 sequence (whole entry): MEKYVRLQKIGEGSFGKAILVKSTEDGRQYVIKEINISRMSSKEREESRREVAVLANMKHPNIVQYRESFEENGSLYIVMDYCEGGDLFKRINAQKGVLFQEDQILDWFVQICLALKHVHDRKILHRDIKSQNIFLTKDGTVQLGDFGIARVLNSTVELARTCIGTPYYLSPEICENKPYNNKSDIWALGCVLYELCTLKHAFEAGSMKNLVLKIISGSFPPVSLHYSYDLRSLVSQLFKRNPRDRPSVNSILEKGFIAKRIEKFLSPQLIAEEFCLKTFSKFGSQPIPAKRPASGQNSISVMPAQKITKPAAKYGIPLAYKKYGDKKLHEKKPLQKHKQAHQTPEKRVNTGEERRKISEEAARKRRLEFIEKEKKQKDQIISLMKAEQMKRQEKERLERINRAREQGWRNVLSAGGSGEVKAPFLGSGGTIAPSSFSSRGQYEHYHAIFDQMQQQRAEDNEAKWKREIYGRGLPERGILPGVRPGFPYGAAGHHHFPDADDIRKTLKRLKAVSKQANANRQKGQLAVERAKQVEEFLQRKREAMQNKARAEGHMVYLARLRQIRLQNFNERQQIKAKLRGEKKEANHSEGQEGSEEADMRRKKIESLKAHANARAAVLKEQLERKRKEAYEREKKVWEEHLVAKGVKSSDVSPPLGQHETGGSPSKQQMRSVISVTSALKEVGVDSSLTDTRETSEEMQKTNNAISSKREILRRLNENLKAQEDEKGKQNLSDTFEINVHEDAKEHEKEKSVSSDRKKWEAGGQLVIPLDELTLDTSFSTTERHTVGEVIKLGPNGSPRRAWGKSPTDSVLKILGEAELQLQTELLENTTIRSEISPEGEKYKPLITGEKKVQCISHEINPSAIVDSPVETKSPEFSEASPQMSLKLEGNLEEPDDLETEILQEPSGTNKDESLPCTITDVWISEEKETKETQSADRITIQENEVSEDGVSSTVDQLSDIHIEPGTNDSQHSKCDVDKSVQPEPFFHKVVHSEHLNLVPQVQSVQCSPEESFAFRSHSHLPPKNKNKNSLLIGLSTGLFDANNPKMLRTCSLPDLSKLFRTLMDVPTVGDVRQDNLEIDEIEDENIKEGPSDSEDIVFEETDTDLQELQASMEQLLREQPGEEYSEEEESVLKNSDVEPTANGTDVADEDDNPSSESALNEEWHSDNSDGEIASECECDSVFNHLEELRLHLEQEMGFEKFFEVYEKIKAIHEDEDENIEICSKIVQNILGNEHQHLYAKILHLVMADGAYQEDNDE

[3] = target: T2, Serine/threonine-protein kinase Nek1 (Homo sapiens); settings: at 1 µM
[4] = target: T3, Serine/threonine-protein kinase Nek2 (Homo sapiens) (UniProt P51955); settings: at 0.1 µM
T3 sequence (whole entry): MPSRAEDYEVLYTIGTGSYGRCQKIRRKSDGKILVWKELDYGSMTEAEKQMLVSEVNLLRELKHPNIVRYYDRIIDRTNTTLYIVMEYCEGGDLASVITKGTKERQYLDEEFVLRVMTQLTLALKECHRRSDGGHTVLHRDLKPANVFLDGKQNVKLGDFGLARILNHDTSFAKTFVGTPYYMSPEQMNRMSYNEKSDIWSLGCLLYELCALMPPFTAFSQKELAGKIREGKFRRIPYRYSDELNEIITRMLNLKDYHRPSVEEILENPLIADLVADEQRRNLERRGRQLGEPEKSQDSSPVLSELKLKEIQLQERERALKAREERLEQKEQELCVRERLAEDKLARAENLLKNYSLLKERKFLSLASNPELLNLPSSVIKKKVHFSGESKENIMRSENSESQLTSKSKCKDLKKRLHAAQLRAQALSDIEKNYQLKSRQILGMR

[5] = target: T3, Serine/threonine-protein kinase Nek2 (Homo sapiens); settings: at 1 µM
[6] = target: Serine/threonine-protein kinase Nek6 (Homo sapiens) (UniProt Q9HC98); settings: at 0.1 µM
Sequence of Serine/threonine-protein kinase Nek6 (Homo sapiens) (Q9HC98 whole entry): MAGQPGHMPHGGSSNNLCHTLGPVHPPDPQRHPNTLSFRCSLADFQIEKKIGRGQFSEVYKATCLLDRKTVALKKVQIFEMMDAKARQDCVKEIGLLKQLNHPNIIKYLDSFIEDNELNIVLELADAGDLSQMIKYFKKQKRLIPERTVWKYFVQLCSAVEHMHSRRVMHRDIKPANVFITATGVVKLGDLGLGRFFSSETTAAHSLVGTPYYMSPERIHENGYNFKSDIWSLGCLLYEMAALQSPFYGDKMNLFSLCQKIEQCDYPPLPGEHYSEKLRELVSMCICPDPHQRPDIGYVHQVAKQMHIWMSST

[7] = target: Serine/threonine-protein kinase Nek6 (Homo sapiens) (UniProt Q9HC98); settings: at 1 µM
[8] = target: Serine/threonine-protein kinase Nek7 (Homo sapiens) (UniProt Q8TDX7); settings: at 0.1 µM
Sequence of Serine/threonine-protein kinase Nek7 (Homo sapiens) (Q8TDX7 whole entry, looked up): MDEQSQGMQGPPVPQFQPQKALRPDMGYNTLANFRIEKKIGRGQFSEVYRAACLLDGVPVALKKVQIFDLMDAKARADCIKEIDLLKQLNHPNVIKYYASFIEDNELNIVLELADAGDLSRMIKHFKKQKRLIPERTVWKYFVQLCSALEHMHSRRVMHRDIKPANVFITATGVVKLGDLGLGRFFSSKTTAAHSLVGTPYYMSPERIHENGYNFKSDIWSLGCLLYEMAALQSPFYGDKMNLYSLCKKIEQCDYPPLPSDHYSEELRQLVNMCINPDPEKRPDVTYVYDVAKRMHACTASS

[9] = target: Serine/threonine-protein kinase Nek7 (Homo sapiens) (UniProt Q8TDX7); settings: at 1 µM
[10] = target: T4, Serine/threonine-protein kinase Nek9 (Homo sapiens) (UniProt Q8TD19); settings: at 0.1 µM
T4 sequence (whole entry): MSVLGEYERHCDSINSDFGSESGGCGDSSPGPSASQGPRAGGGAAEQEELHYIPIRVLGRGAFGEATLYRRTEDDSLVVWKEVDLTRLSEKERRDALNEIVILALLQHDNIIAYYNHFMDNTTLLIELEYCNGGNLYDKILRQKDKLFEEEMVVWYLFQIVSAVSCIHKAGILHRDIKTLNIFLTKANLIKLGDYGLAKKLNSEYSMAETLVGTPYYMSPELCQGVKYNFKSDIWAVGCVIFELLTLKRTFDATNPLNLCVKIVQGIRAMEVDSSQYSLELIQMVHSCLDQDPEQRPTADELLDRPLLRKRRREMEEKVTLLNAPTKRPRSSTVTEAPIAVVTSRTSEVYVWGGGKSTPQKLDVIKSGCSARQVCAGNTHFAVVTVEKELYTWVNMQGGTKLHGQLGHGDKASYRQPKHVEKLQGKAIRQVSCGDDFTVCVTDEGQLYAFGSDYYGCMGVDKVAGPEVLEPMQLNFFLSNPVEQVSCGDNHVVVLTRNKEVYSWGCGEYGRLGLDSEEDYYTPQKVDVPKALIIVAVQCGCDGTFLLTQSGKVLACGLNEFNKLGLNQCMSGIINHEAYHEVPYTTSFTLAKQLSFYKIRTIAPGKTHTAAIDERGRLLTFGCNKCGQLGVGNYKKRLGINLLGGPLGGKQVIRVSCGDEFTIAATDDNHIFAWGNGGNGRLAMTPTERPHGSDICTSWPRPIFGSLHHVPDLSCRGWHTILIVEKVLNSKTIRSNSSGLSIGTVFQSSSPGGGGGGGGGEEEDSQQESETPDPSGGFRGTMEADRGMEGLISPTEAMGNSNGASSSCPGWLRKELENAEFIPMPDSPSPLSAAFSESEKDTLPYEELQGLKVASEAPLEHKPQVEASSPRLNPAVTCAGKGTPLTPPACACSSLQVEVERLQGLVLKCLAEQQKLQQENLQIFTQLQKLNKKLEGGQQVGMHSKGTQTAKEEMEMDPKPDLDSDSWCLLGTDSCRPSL

[11] = target: T4, Serine/threonine-protein kinase Nek9 (Homo sapiens); settings: at 1 µM
[12] = target: Serine/threonine-protein kinase PLK1 (Homo sapiens) (UniProt P53350); settings: at 0.1 µM
Sequence of Serine/threonine-protein kinase PLK1 (Homo sapiens) (P53350 whole entry): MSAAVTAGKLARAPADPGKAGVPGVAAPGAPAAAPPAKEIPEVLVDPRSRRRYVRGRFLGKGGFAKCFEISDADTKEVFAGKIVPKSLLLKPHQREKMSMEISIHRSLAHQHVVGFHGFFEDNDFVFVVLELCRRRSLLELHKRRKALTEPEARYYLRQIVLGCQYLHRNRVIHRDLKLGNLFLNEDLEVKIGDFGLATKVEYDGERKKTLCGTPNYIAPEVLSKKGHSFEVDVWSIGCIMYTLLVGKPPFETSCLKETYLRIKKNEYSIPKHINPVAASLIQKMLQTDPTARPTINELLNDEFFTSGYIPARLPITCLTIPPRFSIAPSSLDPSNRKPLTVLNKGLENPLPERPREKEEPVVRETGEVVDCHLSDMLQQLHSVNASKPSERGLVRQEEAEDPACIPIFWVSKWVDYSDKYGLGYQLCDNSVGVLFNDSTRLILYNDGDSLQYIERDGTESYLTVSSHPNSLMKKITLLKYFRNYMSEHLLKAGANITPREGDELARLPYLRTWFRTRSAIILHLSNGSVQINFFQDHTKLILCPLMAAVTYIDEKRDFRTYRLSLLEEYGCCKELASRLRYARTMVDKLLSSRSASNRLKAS

[13] = target: Serine/threonine-protein kinase PLK1 (Homo sapiens) (UniProt P53350); settings: at 1 µM
[14] = target: T5, Dual specificity protein kinase TTK (Homo sapiens) (UniProt P33981); settings: at 0.1 µM
T5 sequence (whole entry): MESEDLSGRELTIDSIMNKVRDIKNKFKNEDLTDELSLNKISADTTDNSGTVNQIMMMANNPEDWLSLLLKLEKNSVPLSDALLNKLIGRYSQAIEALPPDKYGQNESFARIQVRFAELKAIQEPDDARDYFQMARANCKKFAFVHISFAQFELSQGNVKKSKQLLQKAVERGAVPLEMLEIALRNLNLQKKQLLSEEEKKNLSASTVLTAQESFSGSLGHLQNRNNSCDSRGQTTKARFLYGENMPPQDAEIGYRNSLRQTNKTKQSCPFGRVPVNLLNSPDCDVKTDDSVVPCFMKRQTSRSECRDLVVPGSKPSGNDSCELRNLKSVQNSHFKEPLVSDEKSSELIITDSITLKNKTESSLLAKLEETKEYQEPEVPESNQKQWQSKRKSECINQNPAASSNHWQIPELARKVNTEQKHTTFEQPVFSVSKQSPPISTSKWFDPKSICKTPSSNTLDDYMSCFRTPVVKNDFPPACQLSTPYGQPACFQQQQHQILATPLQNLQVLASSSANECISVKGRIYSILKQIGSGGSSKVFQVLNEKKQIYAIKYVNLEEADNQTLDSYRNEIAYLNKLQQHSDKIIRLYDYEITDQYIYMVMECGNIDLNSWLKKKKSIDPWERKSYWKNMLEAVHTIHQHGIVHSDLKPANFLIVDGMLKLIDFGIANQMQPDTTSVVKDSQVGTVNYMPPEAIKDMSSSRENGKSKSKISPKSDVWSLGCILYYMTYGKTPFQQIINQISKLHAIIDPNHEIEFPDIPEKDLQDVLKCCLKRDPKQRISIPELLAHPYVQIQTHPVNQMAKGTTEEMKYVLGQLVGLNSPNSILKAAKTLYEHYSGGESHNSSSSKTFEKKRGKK

[15] = system: T6, Receptor-type tyrosine-protein kinase FLT3 (Homo sapiens), P36888 [D835Y]; settings: at 1 µM
T6 sequence (whole entry): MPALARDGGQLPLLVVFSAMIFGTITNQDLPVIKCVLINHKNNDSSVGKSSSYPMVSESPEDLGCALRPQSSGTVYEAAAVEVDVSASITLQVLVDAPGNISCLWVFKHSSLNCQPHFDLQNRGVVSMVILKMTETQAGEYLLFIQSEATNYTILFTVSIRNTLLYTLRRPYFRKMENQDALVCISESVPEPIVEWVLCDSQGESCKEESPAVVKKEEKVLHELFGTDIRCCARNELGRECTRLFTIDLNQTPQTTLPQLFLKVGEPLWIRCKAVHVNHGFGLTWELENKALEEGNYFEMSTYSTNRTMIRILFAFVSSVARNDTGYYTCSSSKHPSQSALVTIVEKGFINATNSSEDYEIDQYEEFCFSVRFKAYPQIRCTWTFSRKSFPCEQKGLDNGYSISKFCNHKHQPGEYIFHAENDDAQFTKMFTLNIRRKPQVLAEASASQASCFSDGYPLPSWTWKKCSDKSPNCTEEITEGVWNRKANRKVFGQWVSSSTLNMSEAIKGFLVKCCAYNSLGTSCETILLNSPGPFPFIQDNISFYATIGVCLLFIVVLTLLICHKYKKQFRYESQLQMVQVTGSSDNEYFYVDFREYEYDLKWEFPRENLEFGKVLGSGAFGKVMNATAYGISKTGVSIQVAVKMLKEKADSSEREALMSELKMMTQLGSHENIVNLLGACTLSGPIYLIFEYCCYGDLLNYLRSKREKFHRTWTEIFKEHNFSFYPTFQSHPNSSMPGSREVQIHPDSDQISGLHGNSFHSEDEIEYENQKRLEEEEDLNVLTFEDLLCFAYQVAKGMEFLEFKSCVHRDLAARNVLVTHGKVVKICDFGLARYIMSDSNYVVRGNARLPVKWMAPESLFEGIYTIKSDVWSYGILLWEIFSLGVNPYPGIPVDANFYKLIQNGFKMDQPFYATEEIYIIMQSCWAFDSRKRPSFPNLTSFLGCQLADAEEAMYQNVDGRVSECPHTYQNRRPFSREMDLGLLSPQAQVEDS

[16] = target: Vascular endothelial growth factor receptor 3 (Homo sapiens) (UniProt P35916); settings: at 0.1 µM
Sequence of Vascular endothelial growth factor receptor 3 (Homo sapiens) (P35916 whole entry): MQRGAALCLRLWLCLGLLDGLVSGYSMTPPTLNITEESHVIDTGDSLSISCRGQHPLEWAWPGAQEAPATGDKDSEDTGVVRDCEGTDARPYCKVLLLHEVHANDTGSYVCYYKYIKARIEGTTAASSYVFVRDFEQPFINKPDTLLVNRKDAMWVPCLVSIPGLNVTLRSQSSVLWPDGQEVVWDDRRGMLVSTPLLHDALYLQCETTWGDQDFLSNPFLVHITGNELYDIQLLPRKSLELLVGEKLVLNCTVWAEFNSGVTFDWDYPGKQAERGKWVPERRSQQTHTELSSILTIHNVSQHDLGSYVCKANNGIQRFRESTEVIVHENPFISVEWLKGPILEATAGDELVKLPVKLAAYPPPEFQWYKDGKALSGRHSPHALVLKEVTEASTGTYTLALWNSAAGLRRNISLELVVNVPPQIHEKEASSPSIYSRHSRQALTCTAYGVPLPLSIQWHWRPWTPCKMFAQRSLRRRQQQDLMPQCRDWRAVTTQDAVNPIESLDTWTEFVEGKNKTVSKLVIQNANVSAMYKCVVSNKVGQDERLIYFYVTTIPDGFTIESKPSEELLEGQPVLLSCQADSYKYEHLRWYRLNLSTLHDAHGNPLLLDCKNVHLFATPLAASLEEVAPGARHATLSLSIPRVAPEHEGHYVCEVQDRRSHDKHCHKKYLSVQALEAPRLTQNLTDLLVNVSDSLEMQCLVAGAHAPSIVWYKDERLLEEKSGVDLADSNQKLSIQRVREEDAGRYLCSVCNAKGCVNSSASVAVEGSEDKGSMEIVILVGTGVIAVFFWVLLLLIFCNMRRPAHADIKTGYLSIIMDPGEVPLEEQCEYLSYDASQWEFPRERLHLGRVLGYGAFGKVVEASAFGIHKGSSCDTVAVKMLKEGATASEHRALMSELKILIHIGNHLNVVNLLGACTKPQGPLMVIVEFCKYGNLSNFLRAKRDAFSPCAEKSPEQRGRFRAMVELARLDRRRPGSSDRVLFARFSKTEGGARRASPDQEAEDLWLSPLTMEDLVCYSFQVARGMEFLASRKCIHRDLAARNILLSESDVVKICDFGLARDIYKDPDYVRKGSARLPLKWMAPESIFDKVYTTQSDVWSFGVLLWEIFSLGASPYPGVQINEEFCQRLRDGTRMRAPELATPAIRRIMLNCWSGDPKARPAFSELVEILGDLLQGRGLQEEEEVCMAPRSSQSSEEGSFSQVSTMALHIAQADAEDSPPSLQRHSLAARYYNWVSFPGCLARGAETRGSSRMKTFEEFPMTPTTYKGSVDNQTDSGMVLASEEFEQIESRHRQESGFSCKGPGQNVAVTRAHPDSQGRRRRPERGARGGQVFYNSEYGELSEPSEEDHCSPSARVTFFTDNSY

[17] = target: Vascular endothelial growth factor receptor 3 (Homo sapiens) (UniProt P35916); settings: at 1 µM
[18] = target: Macrophage colony-stimulating factor 1 receptor (Homo sapiens) (UniProt P07333); settings: at 0.1 µM
Sequence of Macrophage colony-stimulating factor 1 receptor (Homo sapiens) (P07333 whole entry): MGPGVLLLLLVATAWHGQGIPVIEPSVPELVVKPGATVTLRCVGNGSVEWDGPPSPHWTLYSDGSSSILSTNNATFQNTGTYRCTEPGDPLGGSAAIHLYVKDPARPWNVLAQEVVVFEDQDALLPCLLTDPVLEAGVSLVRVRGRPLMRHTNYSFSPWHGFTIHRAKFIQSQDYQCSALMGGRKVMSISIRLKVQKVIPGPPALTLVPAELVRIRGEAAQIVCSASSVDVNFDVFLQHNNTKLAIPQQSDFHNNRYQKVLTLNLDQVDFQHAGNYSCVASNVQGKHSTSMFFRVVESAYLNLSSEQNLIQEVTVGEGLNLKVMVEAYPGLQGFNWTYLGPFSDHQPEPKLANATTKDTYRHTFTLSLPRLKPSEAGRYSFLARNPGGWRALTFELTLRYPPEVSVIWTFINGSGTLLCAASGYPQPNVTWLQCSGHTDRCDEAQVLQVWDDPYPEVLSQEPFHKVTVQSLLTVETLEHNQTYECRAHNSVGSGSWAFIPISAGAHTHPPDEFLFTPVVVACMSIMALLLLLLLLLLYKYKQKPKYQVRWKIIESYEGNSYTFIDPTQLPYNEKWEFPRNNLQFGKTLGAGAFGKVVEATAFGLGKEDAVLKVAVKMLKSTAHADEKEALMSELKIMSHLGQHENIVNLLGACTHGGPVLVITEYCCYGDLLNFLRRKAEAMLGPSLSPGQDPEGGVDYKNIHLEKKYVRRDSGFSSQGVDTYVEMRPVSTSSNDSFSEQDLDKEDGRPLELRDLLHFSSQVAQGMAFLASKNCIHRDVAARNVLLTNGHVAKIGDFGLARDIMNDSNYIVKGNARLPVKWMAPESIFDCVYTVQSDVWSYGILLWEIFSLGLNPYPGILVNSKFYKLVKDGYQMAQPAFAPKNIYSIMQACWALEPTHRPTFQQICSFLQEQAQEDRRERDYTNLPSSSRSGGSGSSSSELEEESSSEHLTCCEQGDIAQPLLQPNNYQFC

[19] = target: Macrophage colony-stimulating factor 1 receptor (Homo sapiens) (UniProt P07333); settings: at 1 µM
[20] = target: Tyrosine-protein kinase Fyn (Homo sapiens) (UniProt P06241); settings: at 0.1 µM
Sequence of Tyrosine-protein kinase Fyn (Homo sapiens) (P06241 2-537 limits assumed): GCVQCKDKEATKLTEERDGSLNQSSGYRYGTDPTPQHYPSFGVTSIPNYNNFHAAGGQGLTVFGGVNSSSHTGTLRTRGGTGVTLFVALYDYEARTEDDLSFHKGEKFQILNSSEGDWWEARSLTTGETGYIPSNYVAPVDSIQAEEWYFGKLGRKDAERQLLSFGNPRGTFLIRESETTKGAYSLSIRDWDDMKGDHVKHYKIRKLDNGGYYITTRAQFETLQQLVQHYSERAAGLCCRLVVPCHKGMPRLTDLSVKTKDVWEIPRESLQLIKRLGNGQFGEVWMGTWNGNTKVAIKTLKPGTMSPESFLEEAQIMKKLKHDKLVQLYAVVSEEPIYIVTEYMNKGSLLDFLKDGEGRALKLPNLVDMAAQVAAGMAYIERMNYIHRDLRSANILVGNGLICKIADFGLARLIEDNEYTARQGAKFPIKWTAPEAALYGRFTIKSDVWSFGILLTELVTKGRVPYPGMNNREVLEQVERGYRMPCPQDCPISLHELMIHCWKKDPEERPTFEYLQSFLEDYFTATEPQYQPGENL

| SMILES | inhibition [1] [%] | inhibition [2] [%] | inhibition [3] [%] | inhibition [4] [%] | inhibition [5] [%] | inhibition [6] [%] | inhibition [7] [%] | inhibition [8] [%] | inhibition [9] [%] | inhibition [10] [%] | inhibition [11] [%] | inhibition [12] [%] | inhibition [13] [%] | inhibition [14] [%] | inhibition [15] [%] | inhibition [16] [%] | inhibition [17] [%] | inhibition [18] [%] | inhibition [19] [%] | inhibition [20] [%] |
| --- | --- | --- | --- | --- | --- | --- | --- | --- | --- | --- | --- | --- | --- | --- | --- | --- | --- | --- | --- | --- |
| Cc1ccc(C(=O)NC2CC2)cc1-c1ccc2[nH]ncc2c1 | -3.47 | -0.31 | 1.87 | -2.19 | 0.98 | -3.09 | -3.72 | -7.62 | -4.5 | 0.32 | -2.78 | -2.55 | -0.76 | -7.32 | 3.33 | -0.16 | 1.13 | -5.43 | 4.56 | -0.87 |
| Cc1nc(-c2ccccc2)n2nc(NCCCN3CCOCC3)ncc12 | 6.26 | 1.82 | 1.68 | 3.14 | 1.97 | -0.18 | 3.25 | 1.2 | 2.34 | 7.69 | 8.77 | 3.18 | 3.22 | 6.18 | 1.89 | 2.75 | 2.24 | 1.73 | 10.9 | 1.73 |

Source: ChEMBL document CHEMBL1961873, “Compounds: GSK PKIS; Assays: Nanosyn kinase panel” (2012)
